In PubChem BioAssay AID1645855 (Buhrlage Lab, Dana-Farber Cancer Institute and Novartis …, 2021):
In all, about 47,000 compounds went through this assay and about 3,100 (6.6%) were called active. The entries come from a sample that favours actives as a whole. Unmarked numbers belong to inactive results. Rule as the data show it: active = inhibition above about 30%; inactive = the rest.

These compounds were tested against Ubiquitin carboxyl-terminal hydrolase 17-like protein 5 (Homo sapiens) (UniProt A8MUK1) (assay: inhibitors of human USP17 deubiquitinase (AID 1645855)). Conditions: purified USP17, Ub-rhodamine cleavage fluorescence, 3 h; at 50 µM; hits give high values.
Chain of Ubiquitin carboxyl-terminal hydrolase 17-like protein 5 (Homo sapiens) (A8MUK1 whole entry, looked up): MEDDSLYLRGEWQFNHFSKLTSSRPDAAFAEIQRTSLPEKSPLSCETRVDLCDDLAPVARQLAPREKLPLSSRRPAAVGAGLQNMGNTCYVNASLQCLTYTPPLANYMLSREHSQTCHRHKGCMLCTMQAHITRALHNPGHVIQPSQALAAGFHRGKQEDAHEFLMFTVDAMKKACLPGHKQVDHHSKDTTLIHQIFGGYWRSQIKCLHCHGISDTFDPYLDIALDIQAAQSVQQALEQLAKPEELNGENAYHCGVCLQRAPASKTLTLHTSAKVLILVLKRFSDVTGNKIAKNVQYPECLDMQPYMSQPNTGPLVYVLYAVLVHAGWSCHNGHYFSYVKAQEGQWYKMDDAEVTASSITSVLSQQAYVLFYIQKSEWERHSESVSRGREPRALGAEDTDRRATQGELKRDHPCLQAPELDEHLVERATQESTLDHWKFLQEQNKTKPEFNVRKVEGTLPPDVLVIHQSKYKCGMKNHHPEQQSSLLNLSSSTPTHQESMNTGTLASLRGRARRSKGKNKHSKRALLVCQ
Work on `COc1ccc(F)c([C@@H]2NC(=O)CC[C@H]2NCc2cccc(O)c2)c1` yielded an inhibition of -6.39%. With `CCc1nnc(NC(=O)c2cc(-c3ccc(C)c(C)c3O)n[nH]2)s1` the inhibition was 16.7%. With `Cc1ccc2[nH]c3c(=O)n(Cc4ccccn4)cnc3c2c1` the inhibition was 48.9% (active). With `Cc1ccc2sc(NC(=O)NC(=O)c3c(Cl)cccc3Cl)nc2c1` the inhibition was 36.4% (active). For `Cc1noc(C)c1CC(=O)N1CCN(c2ccccc2F)CC1`, the inhibition was 20.5%. Compound `Cc1ccc(CNC(=O)c2ccc(-c3cccnc3)nc2)cc1` has an inhibition of 9.44%. In the case of `CCOc1ccc(-c2noc(-c3nn(-c4cccc(OC)c4)ccc3=O)n2)cc1`, the inhibition is reported as 72.3% (active). `COc1ccc(CNC(=O)c2ccccc2-c2ncc(-c3ccccc3)o2)cc1` was tested, and the inhibition was 37.9% (active). Work on `Cc1nn(-c2ccc(F)cc2F)c2c1C(C(=O)c1ccc3c(c1)OCO3)CC(=O)N2` (configuration not stated) yielded an inhibition of 9.19%. Work on `CC(C)n1cnc(-c2cc(C(=O)NC3CC3)c3ccccn23)c1` yielded an inhibition of -51.2%. `Cc1cc(N2CCCC2)ccc1CN1CCCC(c2nnc3n2CCNCC3)C1` (configuration not stated) gave an inhibition of -63.9%. `Cc1ccc(CNc2nnc(-c3nnc(C)o3)c3ccccc23)cc1` gave an inhibition of 3.95%. With `Cn1cc(CCNC(=O)c2cc3ccccc3[nH]2)c2cccnc21` the inhibition was -17.1%. In the case of `COc1ccc(-c2cc(C(=O)N3CCCC3c3cc(C)on3)no2)cc1` (configuration not stated), the inhibition is reported as 0.23%. `COc1ccc(C(=O)CC(c2ccc(Cl)cc2)S(=O)(=O)c2ccccc2)cc1` (configuration not stated) showed an inhibition of 4.59%. For `Cc1cccc(OCCCC(=O)Nc2sc3c(c2C(N)=O)CCCC3)c1C`, the inhibition was -11%. With `COc1ccccc1CC(=O)Nc1cc(S(=O)(=O)N2CCOCC2)ccc1N1CCN(C)CC1` the inhibition was -26.7%. `O=C(c1ncccn1)N1CCCC1c1ncc(Cc2ccccc2Cl)o1` (configuration not stated) was tested, and the inhibition was 0.408%. Work on `N#Cc1cccc(NC(=O)COC(=O)c2cc3ccccc3oc2=O)c1` yielded an inhibition of 3.87%. For `Cc1ccccc1CS(=O)(=O)Cc1ccc(C(=O)Nc2noc3ccccc23)o1`, the inhibition was 48.3% (active). In the case of `O=C(Nc1ccc2cn[nH]c2c1)c1cnn(-c2ccccc2)n1`, the inhibition is reported as 38.2% (active). Work on `O=C(c1ccc(F)cc1)N1CCCC(c2nc(-c3ccccc3)no2)C1` (configuration not stated) yielded an inhibition of 11.7%. With `Cc1cc(=O)oc2c(C)c(OC(C)C(=O)NCc3ccncc3)ccc12` (configuration not stated) the inhibition was -11.3%. In the case of `O=C(Cn1cccc(-c2nc(-c3ccccc3)no2)c1=O)Nc1ccccc1F`, the inhibition is reported as 33% (active). Compound `CCN(CC)c1ccc(NC(=O)Nc2ccc(OCc3ccccc3)cc2)cc1` has an inhibition of 7.88%. For `CN(c1ccccc1)c1nc(=O)n(CC(=O)Nc2ccc3c(c2)OCCO3)c2ccccc12`, the inhibition was 54% (active). In the case of `COCC(=O)OCc1cc(=O)oc2cc(O)ccc12`, the inhibition is reported as 14.9%. In the case of `CCS(=O)(=O)Nc1cc(S(=O)(=O)Nc2cc(Cl)ccc2Cl)ccc1N1CCOCC1`, the inhibition is reported as -13%. `Cc1ccc(CC(=O)N2CCN(C(=O)c3cc(-c4ccccn4)n[nH]3)CC2)cc1` gave an inhibition of -21.8%. With `COc1cccc(N2CCN(C(=O)Nc3ccc4c(c3)NC(=O)CO4)CC2)c1` the inhibition was 45% (active). `O=C(NCC(c1ccccc1)N1CCCCC1)c1cc(-c2cccs2)on1` (configuration not stated) gave an inhibition of -11.5%. For `COc1cccc(NC(=O)c2nn(-c3ccc(F)cc3)c(OC)cc2=O)c1`, the inhibition was -0.739%. Work on `CN(C)C(=O)c1cccnc1-c1nc2ccccc2s1` yielded an inhibition of 9.06%. Work on `COCCN1C[C@@]23CN(C(=O)NCc4ccccc4)C[C@@H](C[C@@H]2S1(=O)=O)O3` yielded an inhibition of 12.1%. For `O=C(O)c1ccc(-n2cc(-c3cnccn3)cn2)cc1`, the inhibition was 1.05%. `CCc1nc(SCC(=O)Nc2cc(Cl)ccc2Cl)c2oc3ccccc3c2n1` gave an inhibition of 20.6%. `N#Cc1ccc(OCC(=O)Nc2ccccc2N2CCCCC2)cc1` gave an inhibition of 8.45%. `Cc1ccc(S(=O)(=O)N2C(=O)CCC2C(=O)N2CCCC2)cc1C` (configuration not stated) was tested, and the inhibition was -4.46%. `Cc1nn(-c2cccc(F)c2)c2c1c(C)c(CCC(=O)NCc1ccccn1)c(=O)n2C` was tested, and the inhibition was 32.6% (active). Work on `COc1cccc(N2CCN(C(=O)C3CCN(c4ncnc5onc(C)c45)CC3)CC2)c1` yielded an inhibition of -20.4%. `COc1ccc(-c2noc(C3(c4ccccc4)CCOCC3)n2)cc1` was tested, and the inhibition was 19.3%. For `O=C(CCCC1=NS(=O)(=O)c2ccccc2N1)Nc1ccc(C(=O)O)cc1`, the inhibition was 25.1%. Work on `COc1cccc(CNS(=O)(=O)c2cc3[nH]c4c(c3cc2C)C(=O)CCC4)c1` yielded an inhibition of -25.1%. `CC(=O)N1c2ncnn2C(c2ccc(Cl)cc2)CC1c1ccc(Cl)cc1` (configuration not stated) was tested, and the inhibition was -2.75%. For `N#Cc1ccc(Oc2ncnc3ccccc23)cc1`, the inhibition was 4.86%. Compound `Cn1nc(C(=O)NCCN2CCOCC2)c2c1-c1ccccc1CC2` has an inhibition of 2.07%. In the case of `COc1nc(OC)nc(N2CCC(c3nc(C)cc(-c4ncc[nH]4)n3)CC2)n1`, the inhibition is reported as -10.1%. With `COc1ccc(NC(=O)c2ccnc(Nc3ccc(OC)cc3)c2)cc1` the inhibition was 68.7% (active). `Cc1ccc(Cn2c(C)c(CNCCC3=CCCCC3)c(C(=O)O)c2C)cc1` gave an inhibition of 7.92%. Compound `CNC(=O)c1cc(-c2ccccc2)c(N2CCOCC2)s1` has an inhibition of 2.58%. `O=CN1c2ccccc2NC(=O)CC1c1ccccc1` (configuration not stated) showed an inhibition of -3.98%. `COc1ccc(OC)c(CNC(=O)c2nnc(C(=O)Nc3ccc(F)cc3)s2)c1` showed an inhibition of 14.8%. `Cc1nn(-c2ccccc2)c2c1c(C)c(CCC(=O)N1CCN(c3ccc(F)cc3)CC1)c(=O)n2C` showed an inhibition of 5.08%. Work on `Cc1nc(SCc2ccc([N+](=O)[O-])cc2)c2oc3ccccc3c2n1` yielded an inhibition of 12.4%. `Cc1ccn2cc(-c3ccc(NS(=O)(=O)c4cc(C)c(C)cc4C)cc3)nc2n1` showed an inhibition of -32.9%. With `CC(C)C(=O)Nc1nc2ccc(CCC(=O)Nc3ccc(F)cc3)cc2s1` the inhibition was 43.6% (active). `COc1ccc(C(=O)N2CC(=O)N(Cc3ccccc3)CC(O)C2)cc1` (configuration not stated) was tested, and the inhibition was -3.64%. `CSc1ncnc2c1sc1nc(-c3ccccc3)c3c(c12)CC(C)(C)OC3` gave an inhibition of 3.2%. Work on `O=C(NCCC1=CCCCC1)c1ccc(-c2noc(-c3ccccc3)n2)s1` yielded an inhibition of 2.81%. For `CC(C)CCNC(=O)C1(C)Cn2c(cc3ccccc32)C(=O)N1Cc1ccccc1F` (configuration not stated), the inhibition was -0.678%. For `CC(C)=CCC(O)C1=CC(=O)c2c(O)ccc(O)c2C1=O` (configuration not stated), the inhibition was 95.2% (active). Work on `COC(=O)c1cccc(Nc2c(-c3ccccc3)nc3cnc(Br)cn23)c1` yielded an inhibition of -68.2%. With `O=C(COc1ccc2ccccc2c1)NCc1nnnn1-c1ccc(Cl)cc1` the inhibition was 49.4% (active). `CC(C)n1ncc2[nH]c(C3CCCN(C(=O)Nc4ccc(F)cc4)C3)nc21` (configuration not stated) gave an inhibition of -4.82%. Compound `CC(C(=O)NCCCN1CCOCC1)C1CCN(C(=O)c2cc3ccccc3[nH]2)CC1` (configuration not stated) has an inhibition of -0.784%. `COc1cc(C)c(CN2CCc3c(nc4cc(-c5cc(C)on5)[nH]n4c3=O)C2)cc1OC` showed an inhibition of 4.84%. Work on `CN(CC(=O)Nc1cccc(C(F)(F)F)c1)Cc1nc2ccccc2c(=O)[nH]1` yielded an inhibition of -13.9%. With `O=C(O)c1cc(S(=O)(=O)NC2CCCc3ccccc32)ccc1O` (configuration not stated) the inhibition was -9.75%. Compound `Cc1c(Cc2ccccc2)sc(NC(=O)c2cccnc2)c1C(N)=O` has an inhibition of 10.7%. For `Cc1ccc(-c2nc3c4c(C)c(C)n(-c5cccnc5)c4ncn3n2)cc1`, the inhibition was 17%. Work on `O=C(Nc1ccc(-c2nc3cnccc3o2)c(O)c1)c1ccc(-c2ccccc2)cc1` yielded an inhibition of 2.32%. With `Fc1ccc(-n2cc(-c3ccccc3)c3c(NCc4ccco4)ncnc32)cc1` the inhibition was -3.63%. `Cc1cc(N2CCOCC2)nc2ccc(NC(=O)CCC(=O)N3CCN(c4ccccn4)CC3)cc12` showed an inhibition of -15.4%. `O=S1(=O)c2ccccc2O[C@H]2CCN(c3ncccn3)CC[C@@H]2N1Cc1cccnc1` gave an inhibition of -37.6%. `CCSc1nc(-c2ccccc2)nc2sc3c(c12)CC(C)(C)OC3` showed an inhibition of -11.1%. Work on `O=C(c1cccnc1)N1CC[C@@H]2CNS(=O)(=O)[C@@H]2CC1` yielded an inhibition of -5.34%. With `NC(=O)c1ccc(NC(=O)Cc2cc(-c3ccc(Cl)cc3)on2)cc1` the inhibition was 58.4% (active). For `COc1ccccc1Cn1cnc2c([nH]c3cc(OC)c(OC)cc32)c1=O`, the inhibition was 58% (active). With `COCCn1c(=O)[nH]c2cc(C(=O)N3CCC(Cc4ccccc4)CC3)ccc2c1=O` the inhibition was 2.53%. For `COc1cccc(-c2nnc(-c3ccccc3NS(=O)(=O)c3ccc(C)cc3)o2)c1`, the inhibition was 15.5%. In the case of `CCn1nccc1C1CCCN1C(=O)Nc1ccc(Cl)cc1` (configuration not stated), the inhibition is reported as 1.51%. Work on `O=C(Nc1ccccc1[N+](=O)[O-])N1CCN(c2ccc3nnc(-c4ccccc4)n3n2)CC1` yielded an inhibition of 12.5%. In the case of `COc1ccc(OC)c(NC(=O)C(Cc2c[nH]c3ccccc23)N2CCS(=O)(=O)CC2)c1` (configuration not stated), the inhibition is reported as 3.96%. For `CCc1cccc(C)c1NC(=O)Cn1nc2ccc(C(=O)NCc3ccccc3)cn2c1=O`, the inhibition was 16.4%. For `CCOc1nc(-c2ccc(Cl)cc2Cl)nc2ccccc12`, the inhibition was 9.99%. With `CSc1nc2c(c(Nc3ccc(C(C)=O)cc3)n1)CCC2` the inhibition was 61% (active). `COc1ccccc1CNC(=O)c1ccc2c(c1)CCN2C(=O)C1CC1` was tested, and the inhibition was -10.3%. In the case of `CCC(=O)Nc1nc2cc(NC(=O)c3ccc(OC)cc3)ccc2s1`, the inhibition is reported as 30.9% (active). With `N#Cc1ccc(-c2csc(COc3ccccc3Cl)n2)cc1` the inhibition was 35% (active). In the case of `Cc1cccc(-c2noc(Cc3nnc(-c4ccccc4)o3)n2)c1`, the inhibition is reported as -20.8%. With `Cn1cnnc1SCC(=O)Nc1ccc(N2CCOCC2)c(Cl)c1` the inhibition was -11.6%. In the case of `CC(=O)Nc1ccc(-n2cnc(C(=O)N3CCN(c4ccc(C)cc4)CC3)c2)nc1`, the inhibition is reported as 13.8%.
